Assay [1] can be described thus: Nuclear factor erythroid 2-related factor 2/antioxidant responsive element (Nrf2/ARE) small molecule agonists: qHTS cell viability counter screen in human keratinocytes (AID 1919968; active = well fitted curve in the direction sought with a large enough effect in the repeat runs; an effect the other way counts as inactive or inconclusive; also: nearly all actives have a fitted effect of over 55% in size; also: potency is read from the fitted curve at half-maximal effect). A digest of the protocol: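 CellTiter-Fluor fluorescence, read 1 h after reagent, gave viability in the same wells as the ARE-luciferase assay. KeratinoSens cells (1,500/well) had 23 h compound exposure at 37 C/5% CO2 following 5 h plating.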
A general note: qHTS replaces the single test concentration by a dilution series.

The nature of assay [2]: Nuclear factor erythroid 2-related factor 2/antioxidant responsive element (Nrf2/ARE) small molecule agonists: luciferase reporter gene qHTS assay in human keratinocytes (AID 1919969). Also: nearly all actives have a fitted effect of over 35% in size. Also: potency is read from the fitted curve at half-maximal effect. A general note: A reporter such as luciferase makes a cellular process visible.
Assay [3] is described as follows: G protein-coupled receptor (GPCR) small molecule agonists, calcium flux assay: HEK293 wild type cell line counter screen (AID 1920065). A digest of the protocol: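 Calcium flux counter screen: compound added in agonist mode at 15 concentrations in triplicate to dye-loaded parental HEK293 cells. Fluorescence (480/540) read kinetically for 3 min; ATP served as positive control.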
For orientation: A change in cytosolic calcium serves as a functional read-out for many receptors and channels.

A short description of assay [4]: p53 small molecule agonists, cell-based qHTS assay with human liver microsomes (AID 1963577).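 Also: p53 response element beta-lactamase reporter cells with liver microsomes plus NADPH.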 A digest of the protocol:
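Reporter activation was measured by LiveBLAzer fluorescence intensity in p53RE-bla cells, which had been exposed to compounds for 16 h at 37 C alongside 0.5 mg/mL human liver microsomes and 0.5 mg/mL NADPH (final concentrations).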

Assay [5] in a line: p53 small molecule agonists, cell-based qHTS assay with rat liver microsomes (AID 1963578). A digest of the protocol:
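Compound in DMSO added to p53RE-bla cells 5 h post-plating; rat microsomes/NADPH 0.5 mg/mL final; 16 h, 37 C; LiveBLAzer 2 h RT.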

Assay [6] can be described thus: p53 small molecule agonists, cell-based qHTS assay with human liver microsomes: qHTS cell viability counter screen (AID 1963579). Also: nearly all actives have a fitted effect of over 45% in size. Also: potency is read from the fitted curve at half-maximal effect. A digest of the protocol: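 HLM-supplemented (0.5 mg/mL final) and NADPH-supplemented (0.5 mg/mL final) p53RE-bla cultures, 4,000 cells per well, were dosed with compounds in DMSO for 16 h at 37 C; luminescent ATP detection (CellTiter-Glo, 30 min, room temperature) quantified surviving cells.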

Assay [7] in a line: p53 small molecule agonists, cell-based qHTS assay with rat liver microsomes: qHTS cell viability counter screen (AID 1963580). Also: nearly all actives have a fitted effect of over 45% in size. Also: potency is read from the fitted curve at half-maximal effect. Summed up: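 Cytotoxicity counter screen: intracellular ATP measured by CellTiter-Glo luminescence in the same wells as the beta-lactamase reporter read, on HCT-116 p53RE-bla cells exposed 16 h at 37 C to compounds with rat liver microsomes and NADPH, each 0.5 mg/mL final.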

The nature of assay [8]: p53 small molecule agonists, cell-based qHTS assay: qHTS cell viability counter screen (AID 1963581). Also: nearly all actives have a fitted effect of over 45% in size. Also: potency is read from the fitted curve at half-maximal effect. A digest of the protocol:
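Counter screen read by CellTiter-Glo luminescence (ATP content, 30 min at room temperature), run in the same wells as the beta-lactamase reporter read. HCT-116 p53RE-bla cells saw compounds for 16 h at 37 C.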

Assay [9] is described as follows: p53 small molecule agonists, cell-based qHTS assay (AID 1963582; active = well fitted activation curve with a large enough effect in the signal ratio in the repeat runs, not every such curve was filed as active; the % refers to the signal ratio; also: potency is read from the fitted curve at half-maximal effect). Summed up: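 Read-out is beta-lactamase FRET fluorescence after 2 h at room temperature with LiveBLAzer B/G substrate. p53 response element-bla cells were treated 16 h at 37 C with compounds in DMSO, added 5 h after seeding.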
Assay [10] deals with 5-hydroxytryptamine receptor 2A (Homo sapiens) (UniProt P28223). Description: 5-hydroxytryptamine receptor 2A (HTR2A) small molecule antagonists, cell-based qHTS assay (AID 1963586). Also: nearly all actives have a fitted effect of over 45% in size. Summed up:
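CHO cells stably expressing human HTR2A were plated for 18 h at 37 C, then loaded with calcium dye for 1 h. Compounds were preincubated 5 min at room temperature before DOI (4 nM solution) was added. Kinetic fluorescence was read for 3 min.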

The target is the same in assay [11]. Description: 5-hydroxytryptamine receptor 2A (HTR2A) small molecule agonists, cell-based qHTS assay (AID 1963587). Also: nearly all actives have a fitted effect of over 30% in size. A digest of the protocol:
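CHO cells stably expressing human HTR2A, plated 18 h, loaded with calcium dye 1 h at 37 C. Agonist mode: compounds added and intracellular calcium fluorescence recorded kinetically for 2 min at 1 sec intervals.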

Assay [12] addresses Muscarinic acetylcholine receptor M1 (Homo sapiens) (UniProt P11229). Description: Cholinergic receptor muscarinic 1 (CHRM1) small molecule antagonists, cell-based qHTS assay (AID 1963588). Also: nearly all actives have a fitted effect of over 40% in size. A digest of the protocol: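 Compounds were tested at 15 concentrations in three independent runs. Dye-loaded CHRM1-CHO cells were exposed 5 min at room temperature before stimulation by acetylcholine added at 50nM. Intracellular calcium was read kinetically on FDSS for 3 min.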

Assay [13] shares this target. Description: Cholinergic receptor muscarinic 1 (CHRM1) small molecule agonists, cell-based qHTS assay (AID 1963589). Also: nearly all actives have a fitted effect of over 35% in size. Summed up: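 Agonist-mode calcium-flux screen: compounds at 15 concentrations, three independent runs, were pin-transferred onto dye-loaded human CHRM1-CHO cells. Fluorescence was then recorded kinetically every second over minutes.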
A short description of assay [14]: cAMP Responsive Elements (CRE) small molecule agonists, cell-based qHTS assay (AID 1963590). Summed up:
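Agonist mode: compound added to CRE-bla HEK 293T cells (2,000/well, 18 h after plating) for 3 h at 37 C/5% CO2. Reporter activity detected via FRET beta-lactamase substrate, 2 h room-temperature loading.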

For assay [15], the target named is Beta-2 adrenergic receptor (Homo sapiens) (UniProt P07550). The experiment in a line: Adrenergic beta2 receptor (ADRB2) small molecule antagonists, cell-based qHTS assay (AID 1963592). Also: series mostly up to about 92 µM; nearly all actives have a fitted effect of over 50% in size. A digest of the protocol: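 Assay format: CHO-ADRB2 cells, 18-20hr seeding at 37C/5% CO2, then compound plus 1nM isoproterenol agonist mix for 0.5hr RT. Homogeneous time-resolved fluorescence cAMP detection after 1hr, expressed as 665/615 nm ratio.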
Sequence of Beta-2 adrenergic receptor (Homo sapiens) (P07550 whole entry, looked up): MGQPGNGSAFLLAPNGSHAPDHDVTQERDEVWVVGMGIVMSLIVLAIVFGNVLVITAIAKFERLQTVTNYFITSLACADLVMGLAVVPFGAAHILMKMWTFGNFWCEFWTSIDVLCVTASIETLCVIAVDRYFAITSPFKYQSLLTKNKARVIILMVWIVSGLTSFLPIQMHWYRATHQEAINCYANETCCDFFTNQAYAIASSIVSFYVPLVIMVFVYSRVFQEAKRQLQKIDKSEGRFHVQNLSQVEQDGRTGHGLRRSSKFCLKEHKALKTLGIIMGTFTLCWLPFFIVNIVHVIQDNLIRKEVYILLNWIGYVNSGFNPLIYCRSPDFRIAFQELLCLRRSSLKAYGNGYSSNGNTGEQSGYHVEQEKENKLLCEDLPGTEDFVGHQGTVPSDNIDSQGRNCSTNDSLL

Assay [16] shares this target. Description: Adrenergic beta2 receptor (ADRB2) small molecule agonists, cell-based qHTS assay (AID 1963593).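 Also: CHO cells stably overexpressing human ADRB2.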 Summed up:
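CHO cells stably over-expressing ADRB2 were plated overnight at 37C, then dosed with compounds plus a stimulation mix containing 100uM IBMX and 25uM Ro-20-1724 for 0.5hr at room temperature. cAMP was measured by HTRF competition, 1hr.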

In assay [17] the target is D(2) dopamine receptor (Homo sapiens) (UniProt P14416). Description: Dopamine D2 receptor (DRD2) small molecule agonists, cell-based qHTS assay (AID 1963594). Also: nearly all actives have a fitted effect of over 35% in size. Summed up: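 HEK293 cells stably expressing human DRD2, pre-treated with PDE inhibitor Ro20-1724 (0.1 mM final) and compound 10 min at room temperature, then stimulated with NKH477 (200nM […]) for 30 min. cAMP read by HTRF (665/620 nm).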
Sequence of D(2) dopamine receptor (Homo sapiens) (P14416 whole entry, looked up): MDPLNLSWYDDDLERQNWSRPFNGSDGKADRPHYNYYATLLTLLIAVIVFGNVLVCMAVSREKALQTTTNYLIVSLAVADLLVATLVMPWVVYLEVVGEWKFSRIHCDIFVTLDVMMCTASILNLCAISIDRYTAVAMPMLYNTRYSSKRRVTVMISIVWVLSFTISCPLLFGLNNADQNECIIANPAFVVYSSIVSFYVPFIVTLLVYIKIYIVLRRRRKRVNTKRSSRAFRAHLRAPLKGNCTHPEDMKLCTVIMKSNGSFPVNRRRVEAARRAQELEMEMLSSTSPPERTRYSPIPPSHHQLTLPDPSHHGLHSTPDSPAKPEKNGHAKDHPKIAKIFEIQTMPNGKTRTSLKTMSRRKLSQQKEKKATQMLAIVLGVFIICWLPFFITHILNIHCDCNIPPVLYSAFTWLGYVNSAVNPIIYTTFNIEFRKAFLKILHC

The target is the same in assay [18]. The experiment in a line: Dopamine D2 receptor (DRD2) small molecule antagonists, cell-based qHTS assay (AID 1963595; active = well fitted inhibition curve with a large enough effect in the signal ratio in the repeat runs, with a control signal flat; the % refers to the signal ratio; also: potency is read from the fitted curve at half-maximal effect). Summed up: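 Antagonist mode in DRD2-HEK293 cells: after compound addition with 0.1 mM Ro20-1724, cells received quinpirole (12 nM) and NKH477 (200 nM) for 30 min at room temperature; HTRF cAMP read after 1 h detection.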
Assay [19] addresses KiSS-1 receptor (Homo sapiens) (UniProt Q969F8). The experiment in a line: Human kisspeptin (KISS1R) small molecule agonists, calcium flux assay in KISS1R-HEK293 cells (AID 1920064; active = well fitted curve in the direction sought with a large enough effect in the repeat runs; an effect the other way counts as inactive or inconclusive). Summed up:
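Agonist mode: intracellular calcium rise tracked at 1 s intervals over 3 min (480/540 nm) immediately after compound addition to dye-loaded KISS1R-HEK293 stable cells. Each compound tested at 15 concentrations in triplicate.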

A short description of assay [20]: cAMP Responsive Elements (CRE) small molecule antagonists, cell-based qHTS assay (AID 1963591; active = well fitted inhibition curve with a large enough effect in the signal ratio in the repeat runs, not every such curve was filed as active; the % refers to the signal ratio). A digest of the protocol:
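Antagonist mode: compounds are added alongside the adenylyl cyclase activator NKH477 (0.25 uM final) to CRE-bla HEK293T cells for 3 h. LiveBLAzer FRET substrate, 2 h at room temperature, reports bla expression.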

We go through eight molecules from PubChem BioAssay (Tox21).

Molecules are shown by their SMILES. Values without a mark were called inactive. Records with an inconclusive call do not appear. Calls of active or inactive are those of the source. Unless noted, calls follow the shape of the full dose curve.

Sequence of 5-hydroxytryptamine receptor 2A (Homo sapiens) (P28223 whole entry, looked up): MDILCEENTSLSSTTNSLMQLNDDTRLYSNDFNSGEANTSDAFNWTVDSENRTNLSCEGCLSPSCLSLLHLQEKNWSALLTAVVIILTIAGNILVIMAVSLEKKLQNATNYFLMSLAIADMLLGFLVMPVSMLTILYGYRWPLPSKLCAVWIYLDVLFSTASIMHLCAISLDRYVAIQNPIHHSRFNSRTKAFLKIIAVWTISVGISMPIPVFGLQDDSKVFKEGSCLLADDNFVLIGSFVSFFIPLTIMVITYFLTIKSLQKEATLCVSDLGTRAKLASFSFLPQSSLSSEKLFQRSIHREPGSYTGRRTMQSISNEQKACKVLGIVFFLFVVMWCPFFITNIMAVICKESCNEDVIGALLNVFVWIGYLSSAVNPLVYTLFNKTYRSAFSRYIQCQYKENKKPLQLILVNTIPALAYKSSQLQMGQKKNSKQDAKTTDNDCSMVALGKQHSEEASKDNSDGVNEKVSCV
Sequence of Muscarinic acetylcholine receptor M1 (Homo sapiens) (P11229 whole entry, looked up): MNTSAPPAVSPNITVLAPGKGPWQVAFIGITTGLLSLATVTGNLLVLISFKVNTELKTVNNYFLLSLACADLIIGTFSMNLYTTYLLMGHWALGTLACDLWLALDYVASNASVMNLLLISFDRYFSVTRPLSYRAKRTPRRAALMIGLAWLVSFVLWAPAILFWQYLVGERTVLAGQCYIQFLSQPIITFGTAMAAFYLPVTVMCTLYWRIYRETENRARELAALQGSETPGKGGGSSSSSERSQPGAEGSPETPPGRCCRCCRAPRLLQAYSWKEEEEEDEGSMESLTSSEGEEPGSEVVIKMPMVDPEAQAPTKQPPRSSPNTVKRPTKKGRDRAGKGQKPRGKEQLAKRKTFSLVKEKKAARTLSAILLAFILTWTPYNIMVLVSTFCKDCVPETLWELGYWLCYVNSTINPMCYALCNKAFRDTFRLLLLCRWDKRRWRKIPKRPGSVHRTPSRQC
Sequence of KiSS-1 receptor (Homo sapiens) (Q969F8 whole entry, looked up): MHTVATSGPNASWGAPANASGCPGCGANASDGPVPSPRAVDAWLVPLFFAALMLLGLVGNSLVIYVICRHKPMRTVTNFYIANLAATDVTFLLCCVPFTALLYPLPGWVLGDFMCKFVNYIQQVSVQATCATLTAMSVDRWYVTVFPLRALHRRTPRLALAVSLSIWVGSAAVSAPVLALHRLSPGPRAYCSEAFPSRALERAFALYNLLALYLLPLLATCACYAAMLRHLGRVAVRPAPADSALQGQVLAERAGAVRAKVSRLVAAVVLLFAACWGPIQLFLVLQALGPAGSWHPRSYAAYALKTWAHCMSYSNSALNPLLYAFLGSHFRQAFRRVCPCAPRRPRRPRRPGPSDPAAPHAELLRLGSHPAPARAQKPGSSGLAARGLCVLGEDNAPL

Regarding `Oc1ccccc1Br`, the Potency result in assay [1], in [2], in assay [3], in [4], in assay [5] and in [6] was “inactive” in each case. Also, the Potency entry in [7], in assay [8], in [9], in [10], in assay [11] and in assay [12] was “inactive” throughout. Besides, the Potency entry in [13], in [14], in [15], in assay [16], in assay [17] and in assay [18] was “inactive” throughout.
Regarding `N#Cc1c[nH]cc1-c1cccc2c1OC(F)(F)O2`, the Potency entry in [1], in assay [2], in [3], in assay [5], in assay [6] and in assay [7] was “inactive” each time. Also, the Potency entry in assay [10], in assay [11], in assay [12], in assay [13], in [15] and in assay [17] was “inactive” throughout. In addition, in assay [18], the Potency entry was “inactive”. The Potency in [9] is 14.5 µM (active).
Consider `CON(C)C(=O)Nc1ccc(Br)cc1`, for which the Potency entry in [1], in assay [2], in assay [3], in assay [4], in [5] and in [6] was “inactive” in each case. Besides, the Potency result in assay [8], in [10], in [11], in assay [12], in [13] and in assay [14] was “inactive” throughout. The Potency entry in [15], in assay [17] and in assay [18] was “inactive” throughout.
Turning to `NC1=NC(=O)C(c2ccccc2)O1` (stereo not given), the Potency entry in assay [1], in [2], in assay [19], in [3], in [4] and in [5] was “inactive” throughout. For the same molecule, the Potency entry in [7], in [8], in [9], in assay [14], in assay [20] and in assay [15] was “inactive” each time. Also, the Potency entry in assay [17] was “inactive”.
With `CC(O)C(=O)[O][Hg][c]1ccccc1` (stereo not given), the Potency is 1.72 µM (active) in assay [1]; 0.864 µM (active) in assay [2]; 3.63 µM (active) in assay [6]; 8.14 µM (active) in assay [7]; 2.89 µM (active) in assay [8]; 2.73 µM (active) in [18]. Moreover, the Potency entry in assay [19], in [3], in assay [4], in assay [5] and in assay [10] was “inactive” throughout.
Consider `C[N+]1(CCF)[C@@H]2CC[C@H]1CC(OC(=O)C(O)(c1ccccc1)c1ccccc1)C2` (stereo not given in full), for which the Potency result in [1], in [2], in assay [19], in [3], in [4] and in assay [5] was “inactive” each time. The Potency entry in assay [6], in [7], in [8], in [9], in assay [10] and in assay [11] was “inactive” in each case. Further, the Potency entry in assay [13], in assay [14], in [20], in assay [15], in assay [17] and in assay [18] was “inactive” each time.
For the molecule `N#CSCc1ccccc1`, the Potency result in assay [1], in assay [19], in assay [3], in [4], in [5] and in assay [6] was “inactive” each time. Further, the Potency result in [8], in assay [10], in assay [11], in [12], in assay [14] and in assay [15] was “inactive” throughout. Moreover, the Potency entry in assay [16], in [17] and in assay [18] was “inactive” in each case. Further, the Potency in [2] is 68.9 µM (active).
As to `c1ccc(C2CC2)c(OCC2=NCCN2)c1`, the Potency result in assay [1], in [2], in assay [19], in [3], in assay [5] and in [6] was “inactive” in each case. Also, the Potency result in assay [7], in [8], in assay [9], in assay [10], in assay [12] and in assay [13] was “inactive” throughout. The Potency entry in [15] and in assay [17] was “inactive” throughout. Moreover, in [18], the Potency was 8.41 µM (active).
